In the library only some 9.6% were active in any assay of this set; here they are far more common.
hDAT+cocaine: changed human dopamine transporter uptake under cocaine IC80 | AID 449768 | LLC-PK1 hDAT cells, [14C]-dopamine uptake with cocaine IC80; actives deviate in either direction | B-score at 10 µM | Q01959 | actives 1.3% (n = 110,000);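 active = Z score or B-score, a plate-position-corrected score, falls beyond the plate's 99.7% confidence bounds, in either direction; inactive = both scores lie inside the 99.7% bounds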;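 also: scored against the spread of the other compound wells on the same plate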
Cav32 inh: blocks human Cav3.2 T-type calcium channel; O95180; Cav3.2-expressing cells, Fluo-4 calcium fluorescence FDSS; stronger effect = lower value; B-score at 10 µM; actives 4% (n = 100,000); AID 449739;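 active = single-dose well whose peak fluorescence ratio is a statistical outlier from its plate by either plate-standardised score or position-corrected B-score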
PLAP act: activates human placental alkaline phosphatase; purified PLAP enzyme, luminescent substrate read-out; stronger effect = higher value; activation fold at 20 µM; AID 696; P05187; actives 1.2% (n = 96,000); in the data active = activation fold above about 2
PostGolgi yeast: growth inhibition of a yeast mutant, post-Golgi transport screen. post-Golgi transport phenotypic cell assay. inhibition, % at 10 µM. actives 0.9% (n = 98,000);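 also: yeast cells grown in 1536-well plates; yeast grown about 18 h at 30C before absorbance read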
PostGolgi ctrl: yeast control strain growth, post-Golgi counter-screen | efflux-deficient yeast background strain, growth absorbance A615, 16 h | actives 5% (n = 98,000) | inhibition, % at 10 µM
* hit, by the source's call; nt = no result given. Rule as the data show it, unless noted: active = inhibition above about 30%; inactive = the rest.

SMILES	hDAT+cocaine	Cav32 inh	PLAP act	PostGolgi yeast	PostGolgi ctrl
Cc1c(NC(=O)c2cnn3c2NC(c2ccco2)CC3C(F)(F)F)c(=O)n(-c2ccccc2)n1C (stereo not given)	-0.14	-0.45	1.3	3	5
O=C(NC1CCCCC1)c1ccc(CNc2ccccc2)o1	0.68	0.038	0.8	-7	5
CC(=O)Oc1ccc(C)cc1-n1nc2ccccc2n1	-0.016	-1.5	1.1	8	6
CN1C(=O)/C(=C/c2cn(CC(=O)N3CCCCC3)c3ccccc23)c2ccccc21	3.8*	-1.4	1	0	52*
COc1ccc(C(=O)N(Cc2ccco2)Cc2cccs2)c(O)c1	0.15	-4.8*	1.2	-32	22
C=CCn1c(CSCc2ccc(C)cc2)nnc1SCC(=O)NCc1ccccc1	2.1*	-3.6*	1.8	-4	10
CC(=O)Nc1ccc(NC(=O)CSc2nccn2Cc2ccccc2)cc1	0.067	-0.057	1.1	-2	5
CC(=O)N(C)C1=C(N2CCOCC2)C(=O)c2ccccc2C1=O	-4.3*	1.4	0.9	7	-10
C#CCOCCOCCOCCNc1nc(N2CCN(C(=O)C([C@@H](C)CC)n3cc(C(N)Cc4ccc(O)cc4)nn3)CC2)nc(N2CCN(C(=O)[C@H](CCC(=O)O)n3cc(C(N)CO)nn3)CC2)n1 (stereo not given in full)	-0.12	1.1	nt	nt	nt
S=c1[nH]nc(CSc2nc3ccccc3s2)n1Cc1ccccc1	nt	-0.56	1	-7	34*
COc1cc(C(=O)NC2CC3CCCC(C2)N3CC(=O)Nc2ccccc2)cc(OC)c1OC (stereo not given)	1.2	4.4*	1.6	1	8
CC(C)CC(=O)NCCCN1CCN(CCCNC(=O)CC(C)C)CC1	0.19	0.41	nt	nt	nt
COc1ccc(-c2noc(CN(C(=O)C(C)(C)C)C(C)C)n2)cc1	-0.76	-0.62	1.3	6	6
Cc1csc(CCc2nc(C)cs2)n1	-0.49	0.077	0.9	0	8
O=C1C(=O)c2ccc(-c3ccccc3)cc2-c2ccccc21	0.022	0.054	nt	nt	nt
COC(=O)CSc1nnc(CNc2ccc(Cl)cc2)n1Cc1ccccc1	1.6	0.077	1.6	65*	46*
Cc1cc(C)nc(NC(=O)c2cccc(Cl)c2)n1	-0.5	0.33	0.9	3	13
O=C(Nc1nccs1)c1cc2sccc2n1Cc1ccc(F)cc1	0.85	-0.035	1	-3	6
COc1ccc(N(CC(=O)NC2CCCC2)C(=O)Cn2nnc(-c3ccc(C)cc3)n2)cc1	2.5*	-6.7*	nt	8	7
CCCn1c(SCC#N)nc2c(c1=O)C1(CCCC1)Cc1ccccc1-2	-0.71	-4.2*	1.1	-5	29
Cc1ccccc1C(O)c1ccccn1 (stereo not given)	-0.078	0.44	1.1	-1	8
O=C(NCC(c1cccnc1)N1CCN(c2ccc(F)cc2)CC1)OCc1ccccc1 (stereo not given)	1.5	-1	1.6	59*	25
COc1ccc(NC(C)=O)cc1NC(=O)CSc1nc2ncccc2[nH]1	-0.58	0.93	2.4*	1	12
O=C(Nc1ccc(S(=O)(=O)Nc2ccccc2)cc1)C1COc2ccccc2O1 (stereo not given)	0.92	-3.8*	nt	nt	nt
CC(C)C(=O)N/N=C/c1ccc(OCc2ccccc2)cc1	nt	nt	1	1	5
SMILES	hDAT+cocaine	Cav32 inh	PLAP act	PostGolgi yeast	PostGolgi ctrl
CCN(CC(=O)Nc1ccc2c(c1)OCO2)Cc1nc2ccccc2c(=O)[nH]1	1.3	0.68	nt	-8	31*
CC(=O)C1=C(O)C(=O)N(Cc2cccnc2)C1c1ccc(Cl)cc1Cl (stereo not given)	-0.032	0.067	nt	nt	nt
COC(=O)c1cccc(NC(=O)C2COc3ccccc3O2)c1C (stereo not given)	-0.14	0.36	0.9	nt	nt
COc1cc(C(c2c(C)[nH][nH]c2=O)c2c(C)[nH][nH]c2=O)ccc1OS(=O)(=O)c1ccc(C)cc1	-0.14	-1.2	2.9*	-3	8
COc1cc(/C=N/Nc2nc(Nc3ccc(C)cc3)nc(-n3nc(C)cc3C)n2)cc(OC)c1OC	0.024	-0.97	1.9	-9	11
COc1ccc(C)cc1-n1nnnc1SCc1cc(=O)n2cc(C)ccc2n1	0.062	-0.0076	1.9	-9	22
CCOC(=O)CN1C=C(c2ccc3ccccc3n2)C(C[N+](=O)[O-])c2ccccc21 (stereo not given)	1.5	-4.9*	1.5	6	6
Cc1cc2nc3n(c2cc1C)CC1CC(C(=O)NCc2ccco2)N(C)C31 (stereo not given)	-0.43	-0.054	nt	nt	nt
Cn1c(SCC(=O)c2ccc(F)cc2)nnc1-c1cnccn1	-0.85	-0.11	1	6	39*

From PubChem
